Nine compounds from PubChem BioAssay (NCATS) can be followed below.

One assay deals with CRL-7250. The assay can be described thus: Cytotoxic Profiling of Annotated Libraries Using Quantitative High-Throughput Screening (AID 1296008). Also: nearly all actives have a fitted effect of over 60% in size. Particulars: Five cell lines viability, CellTiter-Glo ATP luminescence, 48-72 h; max response: hits give low values. Put shortly:
(§1)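 Cytotoxicity was measured as CellTiter-Glo ATP luminescence, read after 10 min at room temperature. Compound treatment of the cells lasted 48 or 72 hr at 37 degrees Celsius in a qHTS format.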

A further assay deals with HaCat. The assay is described as above. The settings on record: Five cell lines viability, CellTiter-Glo ATP luminescence, 48-72 h; max response: hits give low values. Summed up: as §1
For a further assay, the system named is KB-3-1. The assay is described as above. The settings on record: Five cell lines viability, CellTiter-Glo ATP luminescence, 48-72 h; max response: hits give low values. Put shortly:
as §1

The test system of assay [1] is NIH3T3. The description is as above. The settings on record: Five cell lines viability, CellTiter-Glo ATP luminescence, 48-72 h; max response: hits give low values. Put shortly: as §1
A further assay relates to MCC-13. Put plainly: qHTS assay to identify novel small-molecules to repurpose for Merkel cell carcinoma treatment (AID 1296009). Also: nearly all actives have a fitted effect of over 60% in size. Particulars: MCC and control cell lines, CellTiter-Glo viability, 72 h; series mostly up to 46 µM. Summed up:
(§2)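 Cell viability, measured as CellTiter-Glo luminescence, was normalized between DMSO and no-cell wells. The cells had been exposed to 8- or 11-point compound dilutions for 72 hr at 37 degree celsius.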

The next assay has as its system MKL-1. Described as above. The settings on record: MCC and control cell lines, CellTiter-Glo viability, 72 h; series mostly up to 46 µM. Summed up:
as §2

In the next assay the test system is MKL-2. The assay is described as above. The settings on record: MCC and control cell lines, CellTiter-Glo viability, 72 h; series mostly up to 46 µM. Put shortly:
as §2

The subject of assay [2] is NIH3T3. The assay is described as above. The settings on record: MCC and control cell lines, CellTiter-Glo viability, 72 h; series mostly up to 44.8 µM. Put shortly: as §2
For another assay, the system named is WaGa. The assay is described as above. The settings on record: MCC and control cell lines, CellTiter-Glo viability, 72 h; series mostly up to 46 µM. Put shortly:
as §2

In a further assay the test system is C33A. Put plainly: Primary qHTS to identify gynecologic anti-cancer compounds using libraries of approved drugs and bioactive compounds (AID 1345084). Also: nearly all actives have a fitted effect of over 55% in size. The settings on record: Gynecologic cancer cell panel viability, ATPlite luminescence, 48 h; series mostly up to 57.5 µM. Summed up: (§3)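 Cells, 1,000 per well, were allowed to settle for 16 h at 37 C before compound addition. Five concentrations were tested for 48 h, and viability was read by ATPlite luminescence after 15 min at room temperature.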

The subject of the next assay is CAOV3. The description is as above. Particulars: Gynecologic cancer cell panel viability, ATPlite luminescence, 48 h; series mostly up to 57.5 µM. Put shortly: as §3
In another assay the test system is CASKI. The assay is described as above. Particulars: Gynecologic cancer cell panel viability, ATPlite luminescence, 48 h; series mostly up to 57.5 µM. Put shortly:
as §3

The next assay has as its system Es-2. The assay is described as above. The settings on record: Gynecologic cancer cell panel viability, ATPlite luminescence, 48 h; series mostly up to 57.5 µM. Put shortly:
as §3

Another assay has as its system HEK293. The assay can be described thus: Cytotoxic Profiling of Annotated Libraries Using Quantitative High-Throughput Screening (AID 1296008). Also: nearly all actives have a fitted effect of over 60% in size. The settings on record: Five cell lines viability, CellTiter-Glo ATP luminescence, 48-72 h; max response: hits give low values. Summed up:
as §1

In a further assay the test system is UISO. Put plainly: qHTS assay to identify novel small-molecules to repurpose for Merkel cell carcinoma treatment (AID 1296009). Also: nearly all actives have a fitted effect of over 60% in size. Particulars: MCC and control cell lines, CellTiter-Glo viability, 72 h; series mostly up to 46 µM. Put shortly: as §2
A further assay has as its system MCC-26. Described as above. Particulars: MCC and control cell lines, CellTiter-Glo viability, 72 h; series mostly up to 46 µM. Put shortly: as §2
A further assay relates to HeLa. Put plainly: Primary qHTS to identify gynecologic anti-cancer compounds using libraries of approved drugs and bioactive compounds (AID 1345084). Also: nearly all actives have a fitted effect of over 55% in size. The settings on record: Gynecologic cancer cell panel viability, ATPlite luminescence, 48 h; series mostly up to 57.5 µM. Put shortly:
as §3

The structures appear in SMILES notation. Where “and” joins values, the source holds several entries; their conditions need not be identical. Identical values can stand only once. Records with an inconclusive call do not appear. Where a structure was tested more than once in an assay, its records may differ in their call. Values without a mark were called inactive. Calls of active or inactive are those of the source. Calls follow the shape of the dose curve; as a rule, active = well fitted curve in the direction sought with a large enough effect; inconclusive = small, poorly fitted or top-dose-only effect, or another doubt; inactive = no such curve, though single readings can be large; an effect the other way counts as inactive or inconclusive.
% is scaled to controls: 0 for no effect and ±100 for the full control effect; potency is read from the fitted curve at half-maximal effect.

For the compound `CCN1CCN(c2ccc(Nc3cc(N(C)C(=O)Nc4c(Cl)c(OC)cc(OC)c4Cl)ncn3)cc2)CC1`, the Potency in the assay with CRL-7250 is 7.31 µM (active); in the assay with HaCat, 8.2 µM (active); with KB-3-1, 23.1 µM (active). For the same compound, the max response was 4.46% with HaCat and 8.02% in the assay with KB-3-1. For the same compound, the outcome in the assay on NIH3T3 [1] was inactive. For the same compound, the Potency entry in the assay on MCC-13, with MKL-1, with MKL-2, in the assay with NIH3T3 [2], with WaGa and in the assay on C33A was “inactive” throughout. Moreover, the Potency result in the assay with CAOV3, in the assay with CASKI and in the assay with Es-2 was “inactive” throughout.
For the compound `COc1c(C)cnc(Cn2cnc3c(Cl)nc(N)nc32)c1C`, the Potency with CRL-7250 is 0.935 µM (active); with HEK293, 0.132 µM (active); in the assay on HaCat, 0.296 µM (active); in the assay on NIH3T3 [1], 0.526 µM (active); with UISO, 0.743 µM (active); in the assay with WaGa, 0.209 µM (active). Further, the Potency entry in the assay on MKL-2 was “inactive”.
Consider `COC(=O)Nc1ccc(-c2nc(N3CCOCC3)c3cnn(C4CCN(C(=O)OC)CC4)c3n2)cc1`, for which the Potency with CRL-7250 was 0.332 µM (active); in the assay with HEK293, 1.66 µM (active); in the assay with KB-3-1, 1.48 µM (active); in the assay with NIH3T3 [1] it was 4.18 µM (active); in the assay with UISO, 0.526 µM (active); in the assay with WaGa, 6.62 µM (active).
Regarding `COc1cc2nccc(Oc3ccc(NC(=O)Nc4cc(C)on4)c(Cl)c3)c2cc1OC`, the Potency with CRL-7250 is 14.8 µM (active); in the assay with HEK293, 13.2 µM (active); in the assay on KB-3-1, 18.7 µM (active); in the assay with NIH3T3 [1], 9.35 µM (active) and 3.66 µM (active); in the assay with WaGa, 23.5 µM (active).
As to `CCC(=O)N1CCN(c2ccc(-n3c(=O)ccc4cnc5ccc(-c6cnc7ccccc7c6)cc5c43)cc2C(F)(F)F)CC1`, the Potency with CRL-7250 was 0.0841 µM (active); in the assay on HEK293 it was 14.8 nM (active) and 53.1 nM (active); in the assay on HaCat, 1.05 µM (active) and 668 nM (active); in the assay with NIH3T3 [1] it was 33.2 nM (active) and 237 nM (active); with UISO, 0.0469 µM (active); in the assay with Es-2 it was 0.141 µM (active). The Potency result with MKL-2 and in the assay with WaGa was “inactive” in each case. Moreover, in the assay on CAOV3, the activity change, negative = cytotoxicity is -22.6% [at 11.6 µM].
Take `O=C(NC[C@H](O)CO)c1ccncc1Nc1ccc(I)cc1F`: the Potency in the assay on CRL-7250 was 16.6 µM (active); in the assay on NIH3T3 [1], 8.33 µM (active); with MKL-2, 6.62 µM (active). The max response in the assay with HEK293 is -10.7%. The compound was called inactive with KB-3-1. The Potency result in the assay on MCC-26, in the assay on UISO and in the assay with WaGa was “inactive” in each case.
For the compound `Cc1cc(-c2ncc(CC(=O)Nc3ccc(-c4cnccn4)cn3)cc2C)ccn1`, the Potency is 10.5 µM (active) and 6.51 µM (active) in the assay with CRL-7250; 9.35 µM (active) and 8.2 µM (active) in the assay on HEK293. Moreover, the max response in the assay on HaCat is -23.2% and -10.9%; in the assay with NIH3T3 [1] it was -16.2% and -6.07%. Also, the Potency entry in the assay with MCC-13, in the assay with MCC-26, in the assay with CAOV3, with CASKI and in the assay with HeLa was “inactive” in each case.
Consider `Fc1ccc(CNc2ncnc3ccc(F)cc23)cc1`, for which the Potency in the assay on CRL-7250 was 4.69 µM (active) and 4.61 µM (active); in the assay on HEK293 it was 6.51 µM (active). Moreover, the max response in the assay with HaCat is -29%; in the assay on NIH3T3 [1], -22.4%. Further, the Potency entry in the assay with MCC-13, with MKL-2, in the assay on CASKI, with Es-2 and in the assay on HeLa was “inactive” each time.
In the case of `O=C1CCCC(=O)C1C(=O)c1ccc(C(F)(F)F)cc1[N+](=O)[O-]`, the max response in the assay with CRL-7250 is -12.8%; in the assay with HEK293, 0.204%; in the assay with KB-3-1, 8.25%; in the assay on NIH3T3 [1] it was -10%. Besides, the Potency result in the assay on MCC-13, in the assay with MCC-26, in the assay with MKL-1, with MKL-2, in the assay on UISO and in the assay with WaGa was “inactive” throughout.
